The list is not random: actives were taken first. Their share in the collection is about 6.1%.
D1 agonist = human D1 receptor agonism. P21728. hit rate 1% among 360,000. AID 504660. HEK293 T-REx D1 cells, calcium flux, agonist mode. activation, % at 2 µM; in the data active means activation above about 30%; further: 0% is about no effect
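Inducible HEK293 T-REx D1 cells, force-coupled to calcium signalling, were plated at 4000 cells/well with tetracycline and held overnight at 30 C. After no-wash calcium dye loading, compound-evoked calcium rise over 180 s flagged agonists.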
D1 antagonist = human D1 dopamine receptor antagonism | hit rate 3.2% among 360,000 | activity change, negative = inhibition, % at 10 µM | HEK293 TREx D1 cells, calcium flux, dopamine EC80; active compounds read low | P21728; in the data active means activity change below about -30%; further: on the % scale 0 is the no-effect control and ±100 the full control effect
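Cells carrying a force-coupled, tetracycline-inducible human D1 receptor report calcium flux. Each well gets a 10 s baseline, compound with 180 s monitoring, then an EC80 dopamine stimulus with a second 180 s kinetic read.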
D1 PAM = potentiators of human D1 dopamine receptor | potentiation, % at 10 µM | P21728 | AID 504651 | HEK293 TREx D1 cells, calcium flux, dopamine EC20 potentiation | hit rate 0.036% among 360,000; in the data active means potentiation above about 30%; further: 0% is about no effect
D3 ag = agonists of human D3 dopamine receptor; P35462; D3R DiscoveRx beta-arrestin cells, luminescence, 90 min; max activation, %; hit rate 0.58% among 410,000; in the data active means max activation above about 30%; further: 0% is about no effect
Target sequence (P35462 whole entry, looked up): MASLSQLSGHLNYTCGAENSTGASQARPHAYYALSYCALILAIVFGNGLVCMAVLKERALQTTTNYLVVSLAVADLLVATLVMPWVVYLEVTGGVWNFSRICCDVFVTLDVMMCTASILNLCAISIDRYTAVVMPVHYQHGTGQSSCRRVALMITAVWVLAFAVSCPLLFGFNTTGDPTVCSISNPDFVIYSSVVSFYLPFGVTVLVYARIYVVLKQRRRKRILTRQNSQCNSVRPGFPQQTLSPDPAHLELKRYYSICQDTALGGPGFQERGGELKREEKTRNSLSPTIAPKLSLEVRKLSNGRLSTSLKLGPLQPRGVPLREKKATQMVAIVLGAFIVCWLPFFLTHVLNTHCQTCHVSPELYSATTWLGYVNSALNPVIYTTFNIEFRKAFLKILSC
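Cells at 1500/well, incubated overnight, then treated with pinned compounds (dopamine as control) for 90 min at 37 degrees C. DiscoveRx reagent added for 30 - 60 minutes at room temperature; luminescence read.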
DRD3 antagonist = blocks the human D3 dopamine receptor; P35462; D3R cells, DiscoveRx beta-arrestin luminescence, antagonist mode; active compounds read low; max response, negative = inhibition, %; hit rate 2.5% among 360,000; AID 652054; in the data active means max response below about -50%; further: on the % scale 0 is the no-effect control and ±100 the full control effect
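Cells plated overnight at 1500 cells/well, then exposed to library compounds with dopamine controls for 90 minutes at 37 degrees C. DiscoveRx reagent added for 30–60 minutes at room temperature; luminescence read, quantitative HTS format.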
Starred values were filed as active, the others as inactive; ! = not active in a repeat.

`N#C/C(=C/c1ccc(N2CCOCC2)o1)C(=O)Nc1ccccc1` gave D1 agonist 215*, D1 antagonist -14, D1 PAM 0, D3 ag -3 and DRD3 antagonist -19.
`O=C(COc1cccc2cccnc12)Nc1ccccc1N1CCOCC1` gave D1 agonist 2, D1 antagonist 7, D1 PAM 0, D3 ag 2 and DRD3 antagonist 41.
Screening COc1cc(-c2nn3c(Cc4ccccc4)nnc3s2)cc(OC)c1OC returned D1 agonist 3, D1 antagonist 15, D1 PAM 1, D3 ag 31* and DRD3 antagonist 12.
Cc1ccc(Cl)cc1NC(=O)CSc1nc2c(c(=O)[nH]1)CN(Cc1ccccc1)CC2 was read as D1 agonist 10, D1 antagonist -81*, D1 PAM -3 and D3 ag 5.
Cc1c(NC(=O)Nc2cc(F)c(F)cc2Cl)c(=O)n(-c2ccccc2)n1C was read as D3 ag 3 and DRD3 antagonist -20.
`COc1cc(/C=C2\Oc3cc(O)ccc3C2=O)ccc1O` gave D1 agonist 63*, D1 antagonist 7, D1 PAM -6, D3 ag -4 and DRD3 antagonist 0.
`COc1ccc(CN(CCCn2cnc3c(OC)ncnc32)CCCn2cnc3c(OC)ncnc32)cc1` gave D3 ag -6 and DRD3 antagonist -19.
For O=C(/C=C/c1cn(CC(O)CN2CCOCC2)c2ccccc12)c1cccs1 (centres undefined) the results were D1 agonist 27, D1 antagonist -81* and D1 PAM -5.
Screening CC(=O)Nc1cccc2c1C(=O)N(c1cccc(OC(C)=O)c1)C2=O returned D1 agonist 11, D1 antagonist 23, D1 PAM -5, D3 ag -6 and DRD3 antagonist -1.
COC(=O)c1c(-c2ccc(C)cc2)csc1NC(=O)Cc1ccc(OC)c(OC)c1 was read as D1 agonist 4, D1 antagonist 0, D1 PAM 0, D3 ag 32* and DRD3 antagonist 93.
Screening C=CCN(CC=C)C(=S)NC(=O)c1ccc(OC)cc1 returned D1 agonist 1, D1 antagonist -8, D1 PAM -1, D3 ag 7 and DRD3 antagonist -69*.
`Cn1c(=O)c2c(n3c4ccccc4nc13)NC(=O)CC2c1ccccc1F` (centres undefined) gave D1 agonist 6, D1 antagonist -6, D1 PAM 0 and D3 ag -3.
CCN(C(=O)COc1cc(OC)ccc1C(C)=O)C1CCS(=O)(=O)C1 (centres undefined) was read as D1 agonist 0, D1 antagonist 10, D1 PAM -1, D3 ag 0 and DRD3 antagonist -2.
Screening CCc1nnc(NC(=O)Cc2ccc(S(=O)(=O)N3CCCCC3)cc2)s1 returned D1 agonist 14, D1 antagonist -32*, D3 ag 5 and DRD3 antagonist 8.
Screening CN(C(=O)Cc1c(C(=O)O)n(C)c2ccccc12)c1cccc(C(F)(F)F)c1 returned D1 agonist 0, D1 antagonist -2, D1 PAM -3, D3 ag -6 and DRD3 antagonist -5.
CC(C)Cn1c(=O)c2ccccc2n2c(CCC(=O)NCc3ccccc3Cl)nnc12 was read as D1 agonist -1, D1 antagonist 0, D1 PAM -5 and D3 ag 7.
For CC(=O)NC(=S)Nc1ccc(S(=O)(=O)N2CCOCC2)cc1 the results were D1 agonist 1, D1 antagonist -8, D1 PAM -4, D3 ag 4 and DRD3 antagonist 8.
`CCOC(=O)CCCN1C(=O)CCn2nc(-c3cn(C)c4ccccc34)cc21` gave D1 agonist 0, D1 antagonist -40*, D1 PAM 3 and D3 ag 1.
`CC(C)(C)C(=O)/C=c1\[nH]c(=O)/c(=C\c2ccc(C#N)cc2)s1` gave D1 agonist 4, D1 antagonist -47*, D1 PAM -11, D3 ag 7 and DRD3 antagonist -19.
NC(=O)C1CC(=O)N(c2ccc(OCC(=O)N3CCCC3)cc2)C1 (centres undefined) was read as D3 ag 0 and DRD3 antagonist 7.
Screening CC1/C(=N/O)C(CN(C)C)C2CC1C2(C)C (centres undefined) returned D1 agonist 7, D1 antagonist -1, D1 PAM -1, D3 ag 3 and DRD3 antagonist -69*.

Screens: PubChem BioAssay, National Center for Advancing Translational Sciences (NCATS)
